Data: paper PMC12136788
The full ranking holds about 5,800 sequences; the median of “enrichment r” is about 0.68, and the highest 2% start at about 11. A selection follows.

T1: UNK ZnF1-6 (called full-length) (human, UniProt Q9C0B0 30-357)
T1 sequence: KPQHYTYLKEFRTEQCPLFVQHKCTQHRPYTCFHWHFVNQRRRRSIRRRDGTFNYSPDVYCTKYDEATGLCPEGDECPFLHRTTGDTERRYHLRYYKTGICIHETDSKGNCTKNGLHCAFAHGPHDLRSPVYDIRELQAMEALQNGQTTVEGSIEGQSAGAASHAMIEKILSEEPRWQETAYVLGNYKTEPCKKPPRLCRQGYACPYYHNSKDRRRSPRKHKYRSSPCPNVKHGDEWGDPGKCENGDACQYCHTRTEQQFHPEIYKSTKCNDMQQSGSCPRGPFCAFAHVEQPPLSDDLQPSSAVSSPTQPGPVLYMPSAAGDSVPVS

B1: ENSG00000198589:be:win_3501|CDS|ENSG00000198589|bound_else_gene|NA|bound_elsewhere_windowed (ssRNA)
RNA: GGGAGUUCUACAGUCCGACGAUCUGAUACUGAAACUCAAGAUUCUAAAGAUUCUGGAAUUCAGACUAUGACAGCAUCAGGGUCUUCAGCUAUGUCACCAGAAACUACUGUUUCCCAAAUAGCUGUAGAAUCAGACCUUGGUCACAACAGAGGAUUGAGCAUCA
B2: chr5:136975339:136975545:-|3pUTR|ENSG00000152377|msi1|total|mutant (ssRNA)
RNA: GGGAGUUCUACAGUCCGACGAUCAGAGCCCAUCAAAUCCUGAGUGUCAGUUUGUUGUCCCUAUUGCCGAUGAAACCGUGAUGCCGCAAAAACCCCGUAAAUUCUGAAUGCUUUUCCACGCCGACUUAUCUGGAAUGUGAACACCAACAGAGGAUUGAGCAUCA
B3: chr3:124966548:124966651:-|3pUTR|ENSG00000173706|unk|total|mutant (ssRNA)
RNA: GGGAGUUCUACAGUCCGACGAUCAGGAAGAAUGCAAAGUUCAGUAUUUCAAUACUUUGUAUUUUACUUGAAAUUACCCUCCGCCGCAUCUUUUUUUUCCUGUCUGAAAGCUUUUGUGUGGAUGAGAAGGGACAUUUCAUUUCCCAACAGAGGAUUGAGCAUCA
B4: ENSG00000124766:be:win_801|CDS|ENSG00000124766|bound_else_gene|NA|bound_elsewhere_windowed (ssRNA)
RNA: GGGAGUUCUACAGUCCGACGAUCCUCGGCCUCCGCCUCCUCGGCAGCCUCGGCCUCCGCAGCGCUCGCGGCCCCGGGCAAGCACCUGGCGGAGAAGAAGGUGAAGCGCGUCUACCUGUUCGGCGGCCUGGGCACGUCGUCGUCCAACAGAGGAUUGAGCAUCA
B5: ENSG00000101945:stop:overlap|stop_codon|ENSG00000101945|stop_codon|NA|stop_codon (ssRNA)
RNA: GGGAGUUCUACAGUCCGACGAUCAGAAGCGGGUCCGUAUUGAAUGCAAGUGUGGGACUGAGUCCUGCCGCAAAUACCUCUUCUAGCCCUUAGAAGUCUGAGGCCAGACUGACUGAGGGGGCCUGAAGCUACAUGCACCUCCCCCAACAGAGGAUUGAGCAUCA
B6: chr12:24812577:24812678:-|3pUTR|ENSG00000060982|msi1|FALSE|unique (ssRNA)
RNA: GGGAGUUCUACAGUCCGACGAUCAUCCAAAGGAGCUUUUUCCUUAUUCUGUCAAGCAUUGAGAUCUUCUUCAGCUUUCAAUGUAGUUGCUAAAUACAAAUAAUGCUACUAGGUAGUGACUAAAUAUAGCAAACACUUCAUCAGCAACAGAGGAUUGAGCAUCA
B7: chr10:22535117:22535218:-|3pUTR|ENSG00000150867|unk|FALSE|unique (ssRNA)
RNA: GGGAGUUCUACAGUCCGACGAUCAAGGUACACAUACAUUAUUUGAGUAACUGUUUCCUUGGGGGCCAAUCUGUGUAUGCUUUUAGAAGUUUACAGAAUGCUUUUAUUUUUGUCUAUAACAAACAGUCUGUCAUUUAUUUCUGUCAACAGAGGAUUGAGCAUCA
B8: chr9:76611375:76614569:-|three_prime_utr|ENSG00000106772|control|control|control (ssRNA)
RNA: GGGAGUUCUACAGUCCGACGAUCAUGUUACCUUUUUCCACUUUGCACUACCUGGUGCCAUUCUAAAUUUCUAAGGGGAAAAAUAGAAAGUUUGUUUACUCUUAAGAUAUUUUAUGAAAUUGUGUGUACUUUCCUAUUUUGCCACAACAGAGGAUUGAGCAUCA
B9: chr12:131960804:131960905:+|CDS|ENSG00000183495|unk|total|mutant (ssRNA)
RNA: GGGAGUUCUACAGUCCGACGAUCCCCUCAGCAAGCCCGUCGGCACCCCAGUCUCCCAGUUAUCAAAUACAGCAGCUGAUGAACCGGAGCCCUGCAACCGGGCAGAACGUGAACAUCACCCUGCAGAGCGUGGGCCCUGUCGUCCAACAGAGGAUUGAGCAUCA
B10: chr1:154944474:154944574:-|3pUTR|ENSG00000163346|msi1_unk|FALSE|overlapping (ssRNA)
RNA: GGGAGUUCUACAGUCCGACGAUCUCGAGGCCCAGCACGAGGACUUACCCUGGGGUUUUGUUAGGUUUGGAAGCAGCUGUCCCUAGGGGGUGAAGUCCCCCCCCUUUUUUUUUUUACCCCUGCUUCUCCCACGGCUUCACCUCCCAACAGAGGAUUGAGCAUCA
B11: chr7:32869766:32869881:-|CDS|ENSG00000170852|unk|FALSE|bound_elsewhere (ssRNA)
RNA: GGGAGUUCUACAGUCCGACGAUCAUGUACUGUUAUUUUCCAAGGUCUGACUCAUGGGUAGAAAUGGCCAUGAGACAGACUAGUAGGUCCUUUGCUUCAGCUGCAGCUUUUGGUGAUAAAAUUUUCUAUAUUGGAGGGUUGCAUCAACAGAGGAUUGAGCAUCA
B12: chr2:42682433:42682535:+|CDS|ENSG00000057935|unk|FALSE|unique (ssRNA)
RNA: GGGAGUUCUACAGUCCGACGAUCUCACGCUAUGGAUACAUUGUAUAGACACAGCUAUGAUUUGAGCAGUGCCAUUAGUGUCUUAGUACCACUCGGAGGACCUGUUUUAUGCAGAGAUGAAAUGGAGGAAUGGUCAGCCUCUGACAACAGAGGAUUGAGCAUCA
B13: chr1:64832709:64832810:+|3pUTR|ENSG00000162437|msi1|total|mutant (ssRNA)
RNA: GGGAGUUCUACAGUCCGACGAUCACAGCCCGAAAGUUUAAGGUAAUUUCUAAGUAUACUACCUAUAAGUAACUGAUAAGAAUCCGGCAUCAUUCAGUGAUACCGCAGAUGACUAAUGGGUUUUUCAGGCCCUGCACUUCUCUUCAACAGAGGAUUGAGCAUCA
B14: chr7:16784014:16784129:+|3pUTR|ENSG00000106537|msi1_unk|total|mutant (ssRNA)
RNA: GGGAGUUCUACAGUCCGACGAUCGAUAAUUUACUUGCCGUCUUUUAUGAUUACACCAAUGUAUUCCCGAAACCGUUAUGUCUCCGGAAAUUGUGGUUUAAUUUUUGACUUUUACAGGUAAGUGCAAAGGAGAAGUGGUUUCAUCAACAGAGGAUUGAGCAUCA

Target: T1, UNK ZnF1-6 (called full-length)
Test: nsRBNS (natural sequence RNA bind-n-seq); RBNS binding buffer (assumed for nsRBNS): 25 mM Tris pH 7.5, 150 mM KCl, 3 mM MgCl2, 0.01% Triton X-100, 500 ug/ml BSA, 20 U/ml SUPERase-In, 4 C; UNK is unkempt and MSI1 is Musashi-1; names of the RNAs are library labels; protein concentration not given here; high values mean tight binding

Binder	binding signal
B1	0.311 enrichment R
B2	0.528 enrichment R
B3	0.473 enrichment R
B4	0.655 enrichment R
B5	0.806 enrichment R
B6	0.559 enrichment R
B7	0.472 enrichment R
B8	0.818 enrichment R
B9	1.09 enrichment R
B10	1.37 enrichment R
B11	0.714 enrichment R
B12	0.747 enrichment R
B13	0.244 enrichment R
B14	0.435 enrichment R
